# Results reported in PMC7862700, “An all-to-all approach to the identification of sequence-specific readers for epigenetic DNA modifications on cytosine”.
# Key:
# Assay in all cases: DAPPL (digital affinity profiling via proximity ligation, sequencing); 10 mM Tris-HCl pH 7.5, 50 mM NaCl, 1 mM DTT, 4% glycerol, room temperature, 30 min; GST-TFs on glutathione beads, 16-mer random dsDNA library, 0.1% formaldehyde crosslink after washing; high values mean tight binding
# [1] = target: T1, FLI1 (Homo sapiens, UniProt Q01543 1-452); details: protein: recombinant; tags: N-terminal GST; dsDNA, one strand shown
# T1 sequence: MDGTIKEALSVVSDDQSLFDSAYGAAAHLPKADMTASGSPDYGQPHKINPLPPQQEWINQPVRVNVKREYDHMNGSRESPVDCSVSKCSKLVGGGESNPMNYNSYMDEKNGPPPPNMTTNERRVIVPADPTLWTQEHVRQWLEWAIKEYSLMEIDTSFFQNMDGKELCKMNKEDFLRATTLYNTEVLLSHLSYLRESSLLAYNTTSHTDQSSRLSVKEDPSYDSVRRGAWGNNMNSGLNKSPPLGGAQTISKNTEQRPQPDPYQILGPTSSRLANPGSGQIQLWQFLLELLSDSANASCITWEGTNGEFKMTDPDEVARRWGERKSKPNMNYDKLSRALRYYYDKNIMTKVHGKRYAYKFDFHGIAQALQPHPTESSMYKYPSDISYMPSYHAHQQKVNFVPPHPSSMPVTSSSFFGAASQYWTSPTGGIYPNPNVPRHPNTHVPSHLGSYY
# How it was run: (§1)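 Binding signal is each hexamer's read frequency for a factor divided by its frequency in the tag-only sample. The factors were GST-fused human transcription factors from yeast, captured on glutathione beads, DNA-barcoded and pooled with that sample. Pools were incubated with 200 nmole of a random double-stranded 16-mer DNA library in Tris/NaCl/DTT/glycerol buffer at room temperature for 30 min, then washed, crosslinked with 0.1% formaldehyde, proximity-ligated with BsaI/T4 ligase (1 h, 37 °C), PCR-amplified and sequenced on an Illumina NextSeq500.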
# [2] = target: T2, ELK1 (Homo sapiens, UniProt P19419 1-428); details: protein: recombinant; tags: N-terminal GST; dsDNA, one strand shown
# T2 sequence: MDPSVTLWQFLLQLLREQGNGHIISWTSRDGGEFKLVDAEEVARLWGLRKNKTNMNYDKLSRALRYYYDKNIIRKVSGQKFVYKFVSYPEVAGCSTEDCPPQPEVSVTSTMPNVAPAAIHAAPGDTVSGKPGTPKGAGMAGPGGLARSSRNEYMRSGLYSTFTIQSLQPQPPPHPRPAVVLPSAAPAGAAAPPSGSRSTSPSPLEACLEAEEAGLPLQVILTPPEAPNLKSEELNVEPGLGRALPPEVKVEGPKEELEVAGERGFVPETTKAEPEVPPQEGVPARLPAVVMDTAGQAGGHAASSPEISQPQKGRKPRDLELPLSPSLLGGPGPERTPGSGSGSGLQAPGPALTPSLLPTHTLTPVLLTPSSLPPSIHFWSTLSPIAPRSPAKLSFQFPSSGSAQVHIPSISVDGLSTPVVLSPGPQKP
# How it was run: as §1
# [3] = target: T3, GABPA (Homo sapiens, UniProt Q06546 1-454); details: protein: recombinant; tags: N-terminal GST; dsDNA, one strand shown
# T3 sequence: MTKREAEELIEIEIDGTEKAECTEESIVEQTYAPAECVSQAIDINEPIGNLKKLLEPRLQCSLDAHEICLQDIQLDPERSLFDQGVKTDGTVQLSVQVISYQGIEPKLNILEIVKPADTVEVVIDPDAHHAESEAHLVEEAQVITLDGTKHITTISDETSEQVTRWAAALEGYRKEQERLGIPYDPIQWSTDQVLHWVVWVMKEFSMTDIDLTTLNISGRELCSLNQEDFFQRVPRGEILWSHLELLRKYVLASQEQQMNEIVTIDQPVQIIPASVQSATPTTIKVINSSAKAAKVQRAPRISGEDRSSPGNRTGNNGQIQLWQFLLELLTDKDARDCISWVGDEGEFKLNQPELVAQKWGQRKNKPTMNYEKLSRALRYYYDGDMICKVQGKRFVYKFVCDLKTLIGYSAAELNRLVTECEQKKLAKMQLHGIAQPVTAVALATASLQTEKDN
# How it was run: as §1
# [4] = target: T4, ERG (Homo sapiens, UniProt P11308 1-479); details: protein: recombinant; tags: N-terminal GST; dsDNA, one strand shown
# T4 sequence: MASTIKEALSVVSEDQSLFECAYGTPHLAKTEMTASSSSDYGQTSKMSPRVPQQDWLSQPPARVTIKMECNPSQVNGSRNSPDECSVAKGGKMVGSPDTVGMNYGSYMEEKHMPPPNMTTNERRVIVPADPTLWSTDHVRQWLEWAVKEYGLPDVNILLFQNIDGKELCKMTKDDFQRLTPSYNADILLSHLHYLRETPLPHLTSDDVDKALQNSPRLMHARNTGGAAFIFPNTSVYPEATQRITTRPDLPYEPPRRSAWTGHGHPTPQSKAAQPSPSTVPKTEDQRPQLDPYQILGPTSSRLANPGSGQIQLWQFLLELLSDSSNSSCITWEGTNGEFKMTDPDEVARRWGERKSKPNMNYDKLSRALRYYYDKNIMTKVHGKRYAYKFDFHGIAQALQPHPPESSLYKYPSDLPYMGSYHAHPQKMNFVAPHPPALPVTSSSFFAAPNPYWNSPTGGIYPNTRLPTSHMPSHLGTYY
# How it was run: as §1
# [5] = target: ELF1 (Homo sapiens, UniProt P32519 1-619); details: protein: recombinant; tags: N-terminal GST; dsDNA, one strand shown
# How it was run: as §1
# [6] = target: T5, EHF (Homo sapiens, UniProt Q9NZC4 1-300); details: protein: recombinant; tags: N-terminal GST; dsDNA, one strand shown
# T5 sequence: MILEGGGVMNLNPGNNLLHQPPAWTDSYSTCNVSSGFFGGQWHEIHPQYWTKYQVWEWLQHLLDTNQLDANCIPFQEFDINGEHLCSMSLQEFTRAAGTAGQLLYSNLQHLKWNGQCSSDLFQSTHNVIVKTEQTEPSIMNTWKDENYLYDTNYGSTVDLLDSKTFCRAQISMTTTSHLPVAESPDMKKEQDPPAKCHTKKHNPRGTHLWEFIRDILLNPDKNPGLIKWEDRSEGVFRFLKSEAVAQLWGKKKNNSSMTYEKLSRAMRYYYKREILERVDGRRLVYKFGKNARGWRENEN
# How it was run: as §1
# [7] = target: SPI1 (Homo sapiens, UniProt P17947 1-270); details: protein: recombinant; tags: N-terminal GST; dsDNA, one strand shown
# How it was run: as §1
# [8] = target: SPIB (Homo sapiens, UniProt Q01892 1-262); details: protein: recombinant; tags: N-terminal GST; dsDNA, one strand shown
# How it was run: as §1
# [9] = target: T6, ELK3 (Homo sapiens, UniProt P41970 1-407); details: protein: recombinant; tags: N-terminal GST; dsDNA, one strand shown
# T6 sequence: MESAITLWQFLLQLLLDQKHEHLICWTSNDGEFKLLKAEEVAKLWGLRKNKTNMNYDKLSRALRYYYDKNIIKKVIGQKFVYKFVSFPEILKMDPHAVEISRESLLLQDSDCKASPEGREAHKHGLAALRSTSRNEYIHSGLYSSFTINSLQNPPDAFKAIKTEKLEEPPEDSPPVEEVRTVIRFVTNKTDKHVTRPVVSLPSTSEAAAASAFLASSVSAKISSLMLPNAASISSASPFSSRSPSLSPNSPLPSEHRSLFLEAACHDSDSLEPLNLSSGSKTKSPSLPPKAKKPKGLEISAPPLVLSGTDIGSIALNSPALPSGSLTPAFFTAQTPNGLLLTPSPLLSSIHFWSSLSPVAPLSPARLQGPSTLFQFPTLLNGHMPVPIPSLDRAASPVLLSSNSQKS
# How it was run: as §1
# [10] = target: T7, FEV (Homo sapiens, UniProt Q99581 1-238); details: protein: recombinant; tags: N-terminal GST; dsDNA, one strand shown
# T7 sequence: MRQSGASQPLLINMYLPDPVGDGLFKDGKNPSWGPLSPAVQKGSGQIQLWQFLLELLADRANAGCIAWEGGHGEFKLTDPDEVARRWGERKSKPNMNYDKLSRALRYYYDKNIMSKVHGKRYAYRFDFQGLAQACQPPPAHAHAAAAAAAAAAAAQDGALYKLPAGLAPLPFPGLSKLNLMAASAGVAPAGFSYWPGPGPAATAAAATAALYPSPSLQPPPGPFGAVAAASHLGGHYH
# How it was run: as §1
# [11] = target: ETV5 (Homo sapiens, UniProt P41161 1-510); details: protein: recombinant; tags: N-terminal GST; dsDNA, one strand shown
# How it was run: as §1
# [12] = target: HSF1 (Homo sapiens, UniProt Q00613 1-529); details: protein: recombinant; tags: N-terminal GST; chain copies: 3; dsDNA, one strand shown
# How it was run: as §1
# [13] = target: T8, SPIC (Homo sapiens, UniProt Q8N5J4 1-248); details: protein: recombinant; tags: N-terminal GST; dsDNA, one strand shown
# T8 sequence: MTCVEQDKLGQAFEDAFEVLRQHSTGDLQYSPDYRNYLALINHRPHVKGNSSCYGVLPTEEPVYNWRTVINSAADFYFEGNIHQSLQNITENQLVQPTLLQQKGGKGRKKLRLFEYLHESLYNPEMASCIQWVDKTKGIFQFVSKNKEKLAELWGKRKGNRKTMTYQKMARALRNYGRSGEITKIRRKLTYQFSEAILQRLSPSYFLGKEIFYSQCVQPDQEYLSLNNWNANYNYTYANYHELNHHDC
# How it was run: as §1
# [14] = target: ELF4 (Homo sapiens, UniProt Q99607 1-663); details: protein: recombinant; tags: N-terminal GST; dsDNA, one strand shown
# How it was run: as §1
# [15] = target: T9, ELK4 (Homo sapiens, UniProt P28324-2 1-405); details: protein: recombinant; tags: N-terminal GST; dsDNA, one strand shown
# T9 sequence: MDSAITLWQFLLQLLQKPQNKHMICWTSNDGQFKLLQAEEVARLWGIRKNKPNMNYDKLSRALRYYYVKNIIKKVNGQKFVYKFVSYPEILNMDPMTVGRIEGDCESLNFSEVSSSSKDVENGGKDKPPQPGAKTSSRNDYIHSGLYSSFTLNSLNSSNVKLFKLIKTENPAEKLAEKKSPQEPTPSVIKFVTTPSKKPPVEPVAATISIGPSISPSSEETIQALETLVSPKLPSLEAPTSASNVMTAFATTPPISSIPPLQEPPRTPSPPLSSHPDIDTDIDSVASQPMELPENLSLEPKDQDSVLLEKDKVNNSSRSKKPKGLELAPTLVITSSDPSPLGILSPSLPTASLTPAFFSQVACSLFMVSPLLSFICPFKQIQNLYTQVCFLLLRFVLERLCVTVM
# How it was run: as §1
# [16] = target: T10, ETV2 (Homo sapiens, UniProt O00321 1-342); details: protein: recombinant; tags: N-terminal GST; dsDNA, one strand shown
# T10 sequence: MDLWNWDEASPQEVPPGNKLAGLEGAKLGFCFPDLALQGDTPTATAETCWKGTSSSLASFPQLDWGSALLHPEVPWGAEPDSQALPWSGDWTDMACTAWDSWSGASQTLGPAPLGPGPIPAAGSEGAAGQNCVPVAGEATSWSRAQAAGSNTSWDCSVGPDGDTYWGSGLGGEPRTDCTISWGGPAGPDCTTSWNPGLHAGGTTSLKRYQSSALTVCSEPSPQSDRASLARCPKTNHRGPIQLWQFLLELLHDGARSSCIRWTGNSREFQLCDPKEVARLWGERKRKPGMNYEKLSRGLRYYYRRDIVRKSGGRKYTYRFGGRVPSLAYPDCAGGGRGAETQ
# How it was run: as §1
# [17] = target: T11, ELF3 (Homo sapiens, UniProt P78545 1-371); details: protein: recombinant; tags: N-terminal GST; dsDNA, one strand shown
# T11 sequence: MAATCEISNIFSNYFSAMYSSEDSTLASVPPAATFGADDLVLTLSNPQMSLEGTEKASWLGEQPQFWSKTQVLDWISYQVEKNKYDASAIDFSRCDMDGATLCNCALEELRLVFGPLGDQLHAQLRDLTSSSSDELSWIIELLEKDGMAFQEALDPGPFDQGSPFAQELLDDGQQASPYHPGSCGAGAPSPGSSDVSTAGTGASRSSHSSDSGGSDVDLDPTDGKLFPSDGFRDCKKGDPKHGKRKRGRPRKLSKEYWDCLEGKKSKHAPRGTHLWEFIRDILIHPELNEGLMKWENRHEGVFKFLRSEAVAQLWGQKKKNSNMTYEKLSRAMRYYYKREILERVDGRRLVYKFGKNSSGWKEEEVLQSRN
# How it was run: as §1
# [18] = target: CRX (Homo sapiens, UniProt O43186 1-299); details: protein: recombinant; tags: N-terminal GST; dsDNA, one strand shown
# How it was run: as §1
# [19] = target: ETV1 (Homo sapiens, UniProt P50549 1-477); details: protein: recombinant; tags: N-terminal GST; dsDNA, one strand shown
# How it was run: as §1
# Chain of ETV1 (P50549 whole entry): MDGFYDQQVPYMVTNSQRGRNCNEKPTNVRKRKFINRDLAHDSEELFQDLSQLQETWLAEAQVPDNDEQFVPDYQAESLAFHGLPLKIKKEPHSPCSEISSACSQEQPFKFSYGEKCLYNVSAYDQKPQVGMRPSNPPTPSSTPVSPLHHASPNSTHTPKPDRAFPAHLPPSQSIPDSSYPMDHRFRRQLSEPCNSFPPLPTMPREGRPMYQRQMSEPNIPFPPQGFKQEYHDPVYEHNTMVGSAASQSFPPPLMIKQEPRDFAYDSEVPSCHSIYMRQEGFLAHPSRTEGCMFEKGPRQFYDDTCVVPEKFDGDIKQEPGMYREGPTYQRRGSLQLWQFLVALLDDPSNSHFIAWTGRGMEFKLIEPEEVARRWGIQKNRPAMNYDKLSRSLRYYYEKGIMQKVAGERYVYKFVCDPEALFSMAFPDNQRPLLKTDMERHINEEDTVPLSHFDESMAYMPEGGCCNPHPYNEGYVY
# Chain of ELF4 (Q99607 whole entry): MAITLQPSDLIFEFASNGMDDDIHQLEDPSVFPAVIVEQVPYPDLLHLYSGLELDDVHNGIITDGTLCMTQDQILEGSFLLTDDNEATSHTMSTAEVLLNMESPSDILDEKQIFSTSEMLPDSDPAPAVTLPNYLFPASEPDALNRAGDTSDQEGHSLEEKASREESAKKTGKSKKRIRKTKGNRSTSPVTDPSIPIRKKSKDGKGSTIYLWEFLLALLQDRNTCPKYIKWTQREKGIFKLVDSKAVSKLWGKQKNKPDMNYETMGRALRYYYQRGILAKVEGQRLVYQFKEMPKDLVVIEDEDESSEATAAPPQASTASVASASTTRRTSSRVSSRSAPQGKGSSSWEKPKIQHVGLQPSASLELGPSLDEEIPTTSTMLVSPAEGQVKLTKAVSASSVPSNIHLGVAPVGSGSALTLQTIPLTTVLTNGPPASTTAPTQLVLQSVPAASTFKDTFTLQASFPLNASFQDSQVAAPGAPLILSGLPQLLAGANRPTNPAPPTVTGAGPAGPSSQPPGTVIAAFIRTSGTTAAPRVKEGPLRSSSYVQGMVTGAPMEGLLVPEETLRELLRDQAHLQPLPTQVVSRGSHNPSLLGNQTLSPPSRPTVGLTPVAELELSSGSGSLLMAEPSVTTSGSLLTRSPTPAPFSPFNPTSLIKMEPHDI
# Chain of ELF1 (P32519 whole entry): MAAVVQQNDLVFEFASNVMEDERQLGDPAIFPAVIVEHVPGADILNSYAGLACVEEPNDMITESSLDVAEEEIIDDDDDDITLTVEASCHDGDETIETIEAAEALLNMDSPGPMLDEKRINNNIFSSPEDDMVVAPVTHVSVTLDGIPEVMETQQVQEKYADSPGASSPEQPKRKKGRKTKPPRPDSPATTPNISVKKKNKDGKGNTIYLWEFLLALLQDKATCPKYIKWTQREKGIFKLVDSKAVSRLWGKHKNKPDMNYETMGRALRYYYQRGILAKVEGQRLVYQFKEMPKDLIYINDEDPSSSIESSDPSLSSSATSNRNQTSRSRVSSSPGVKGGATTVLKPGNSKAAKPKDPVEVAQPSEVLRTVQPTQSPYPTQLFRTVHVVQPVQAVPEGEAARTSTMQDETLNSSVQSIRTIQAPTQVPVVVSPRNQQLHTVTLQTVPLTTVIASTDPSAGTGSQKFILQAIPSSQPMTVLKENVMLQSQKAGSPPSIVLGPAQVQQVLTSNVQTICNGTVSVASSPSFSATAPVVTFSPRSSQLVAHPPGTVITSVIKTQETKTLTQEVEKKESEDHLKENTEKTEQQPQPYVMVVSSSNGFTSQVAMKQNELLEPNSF
# Chain of CRX (O43186 whole entry): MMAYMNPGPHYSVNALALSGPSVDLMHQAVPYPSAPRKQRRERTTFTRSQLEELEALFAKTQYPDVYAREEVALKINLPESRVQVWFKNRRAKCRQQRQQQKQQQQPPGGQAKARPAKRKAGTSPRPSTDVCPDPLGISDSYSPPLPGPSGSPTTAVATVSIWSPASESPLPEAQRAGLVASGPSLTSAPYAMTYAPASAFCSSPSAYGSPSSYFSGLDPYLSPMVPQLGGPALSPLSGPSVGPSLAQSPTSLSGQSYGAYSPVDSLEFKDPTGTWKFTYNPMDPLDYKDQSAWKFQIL
# Chain of ETV5 (P41161 whole entry): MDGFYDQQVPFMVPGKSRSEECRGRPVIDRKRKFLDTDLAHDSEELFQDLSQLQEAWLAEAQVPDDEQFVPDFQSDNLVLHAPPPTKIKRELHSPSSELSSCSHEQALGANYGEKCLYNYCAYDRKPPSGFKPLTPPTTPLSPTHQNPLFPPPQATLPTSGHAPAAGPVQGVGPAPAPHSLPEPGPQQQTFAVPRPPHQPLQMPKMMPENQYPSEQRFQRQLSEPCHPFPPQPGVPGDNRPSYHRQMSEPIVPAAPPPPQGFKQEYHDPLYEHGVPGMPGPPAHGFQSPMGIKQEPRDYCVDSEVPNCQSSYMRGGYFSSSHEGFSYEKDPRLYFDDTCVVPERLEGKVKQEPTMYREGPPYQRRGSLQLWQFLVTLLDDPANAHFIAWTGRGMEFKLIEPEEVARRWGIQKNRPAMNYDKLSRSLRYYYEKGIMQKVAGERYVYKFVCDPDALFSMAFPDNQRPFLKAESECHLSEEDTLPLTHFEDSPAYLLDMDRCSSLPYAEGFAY
# Chain of HSF1 (Q00613 whole entry): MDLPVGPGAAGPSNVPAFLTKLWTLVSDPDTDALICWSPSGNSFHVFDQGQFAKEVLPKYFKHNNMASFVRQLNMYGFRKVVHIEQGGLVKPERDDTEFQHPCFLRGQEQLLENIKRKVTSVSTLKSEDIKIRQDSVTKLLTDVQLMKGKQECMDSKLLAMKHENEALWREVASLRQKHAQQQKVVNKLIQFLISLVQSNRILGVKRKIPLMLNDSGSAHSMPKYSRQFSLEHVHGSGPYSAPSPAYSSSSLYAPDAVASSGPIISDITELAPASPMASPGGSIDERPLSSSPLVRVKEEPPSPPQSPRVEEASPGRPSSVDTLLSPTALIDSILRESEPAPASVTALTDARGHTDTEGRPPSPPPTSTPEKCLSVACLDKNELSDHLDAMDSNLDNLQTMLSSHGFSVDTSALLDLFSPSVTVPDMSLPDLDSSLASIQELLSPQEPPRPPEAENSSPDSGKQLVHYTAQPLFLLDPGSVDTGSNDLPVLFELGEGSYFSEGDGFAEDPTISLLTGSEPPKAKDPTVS
# Chain of SPIB (Q01892 whole entry): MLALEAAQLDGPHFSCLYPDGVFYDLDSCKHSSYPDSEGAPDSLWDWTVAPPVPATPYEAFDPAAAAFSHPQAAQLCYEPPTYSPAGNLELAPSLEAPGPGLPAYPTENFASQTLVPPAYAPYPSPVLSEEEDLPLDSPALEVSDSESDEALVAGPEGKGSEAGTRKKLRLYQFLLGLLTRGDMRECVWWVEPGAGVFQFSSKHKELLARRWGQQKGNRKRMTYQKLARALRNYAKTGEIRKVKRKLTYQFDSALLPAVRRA
sequence,measurement,setting,value
TTTCTG,binding signal,[1],"1.4 fold enrichment (6-mer frequency, TF over GST control)"
same,binding signal,[2],"1.35 fold enrichment (6-mer frequency, TF over GST control)"
same,binding signal,[3],"1.36 fold enrichment (6-mer frequency, TF over GST control)"
same,binding signal,[4],"1.33 fold enrichment (6-mer frequency, TF over GST control)"
same,binding signal,[5],"1.34 fold enrichment (6-mer frequency, TF over GST control)"
same,binding signal,[6],"1.38 fold enrichment (6-mer frequency, TF over GST control)"
same,binding signal,[7],"1.42 fold enrichment (6-mer frequency, TF over GST control)"
same,binding signal,[8],"1.3 fold enrichment (6-mer frequency, TF over GST control)"
same,binding signal,[9],"1.46 fold enrichment (6-mer frequency, TF over GST control)"
same,binding signal,[10],"1.32 fold enrichment (6-mer frequency, TF over GST control)"
same,binding signal,[11],"1.31 fold enrichment (6-mer frequency, TF over GST control)"
same,binding signal,[12],"2.33 fold enrichment (6-mer frequency, TF over GST control)"
same,binding signal,[13],"1.3 fold enrichment (6-mer frequency, TF over GST control)"
same,binding signal,[14],"1.39 fold enrichment (6-mer frequency, TF over GST control)"
same,binding signal,[15],"1.52 fold enrichment (6-mer frequency, TF over GST control)"
same,binding signal,[16],"1.36 fold enrichment (6-mer frequency, TF over GST control)"
same,binding signal,[17],"1.44 fold enrichment (6-mer frequency, TF over GST control)"
same,binding signal,[18],"1.45 fold enrichment (6-mer frequency, TF over GST control)"
same,binding signal,[19],"1.3 fold enrichment (6-mer frequency, TF over GST control)"
